From PubChem BioAssay (NCATS)
Results filed as inconclusive are left out. The source made the active and inactive calls. Calls follow the shape of the dose curve; as a rule, active = well fitted cell-killing curve with a large enough effect; inconclusive = small, poorly fitted or top-dose-only effect; inactive = flat fitted curve, though single readings scatter.

Assay: qHTS of pediatric cancer cell lines to identify multiple opportunities for drug repurposing: Primary screen for RD cells (AID 1347104); also: nearly all actives have a fitted effect of over 55% in size
Details: RD rhabdomyosarcoma viability, CellTiter-Glo luminescence, 48 h; series mostly up to 46 µM
Excerpt: Drug repurposing or repositioning has been offered as a strategy for drug development in oncology programs. This approach has special potential for childhood cancers and other rare or orphan diseases, where the expected return on new drug development has been a disincentive to pharmaceuticals. […] In this project we exploit the poly-pharmacology of drugs to discover new indications via phenotypic screening of a panel of 19 well-characterized cell lines derived from solid tumors seen in children and adolescents. The goal is to identify approved drugs with previously unrecognized anticancer properties that has the potential to reveal new mechanisms and biological processes involved in carcinogenesis or drug resistance. We employed a titration-based paradigm (quantitative high-throughput screening or qHTS), where all compounds were tested at multiple concentrations for their effect on cell viability. Concentration-response curves (CRCs) were derived directly from the primary screen, and both potency and efficacy values were used to identify compounds with robust bioactivity profiles. We screened the NIH Chemical Genomics Center (NCGC) Pharmaceutical Collection (NPC) and Mechanism Interrogation Plate (MIPE) small molecule collections of approved and investigational compounds against these cell lines; and measured metabolically active cells after 48 hours of compound treatment as a proxy for cell viability. […] Assay Submitter: Nathalia J. Martinez, National Center for Advancing Translational Sciences, National Institutes of Health, Rockville, MD, USA; email: natalia.martinez@nih.gov Shen, M et al. Quantitative high-throughput phenotypic screening of pediatric cancer cell lines identifies multiple opportunities for drug repurposing. Oncotarget 2017 Dec 19;9(4):4758-4772. PMID 29435139.
The cells were obtained from University of North Carolina (UNC), Pediatric Preclinical Testing Program (PPT), and Coriell Institute (CI). qHTS cell viability assay: Cells were assayed in growth media at a density of 500-1,000 cells/well. Five microliters of cells were dispensed into 1,536-well, white, solid-bottom, TC-treated plates (Greiner Bio One) using a multidrop dispenser and incubated at 37 degrees C, 5% CO2, under a humidified atmosphere for 5 hours. Twenty-three nanoliters of compounds and controls (neutral control DMSO or positive control bortezomib at final concentration of 2.3 µM) were subsequently transferred by Kalypsys pintool. For primary screens, the MIPE collection was tested at 11-point dilutions (final concentrations range from 0.78 nM to 46 µM) and the NPC collection at 8-point dilutions (final concentrations range from 0.59 nM to 46 µM). Compounds tested in follow-up screens were assayed at 11-point dilutions. Cells were incubated for 48 hours, followed by addition of 3 µL of CellTiter-Glo (Promega). After a 15 min incubation at room temperature, samples were analyzed for luminescence intensity using a ViewLux High-throughput CCD imager equipped with clear filters.
Potency is read from the fitted curve at half-maximal effect.

Row | Structure (SMILES) | Potency | activity change, negative = cytotoxic
1 | C[C@@H](Oc1cc(-c2cnn(C3CCNCC3)c2)cnc1N)c1c(Cl)ccc(F)c1Cl | 16600 nM (active) | 
2 | CC(C)(C)NC(=O)[C@H]1CN(Cc2cccnc2)CCN1C[C@@H](O)C[C@@H](Cc1ccccc1)C(=O)N[C@H]1c2ccccc2C[C@H]1O | 1480 nM (active) | 
3 | CC(C)[C@H](C(=O)Nc1ccc(C(=O)NO)cc1)c1ccccc1 | 2640 nM (active) | 
4 | CN1CCN(c2ccc3nc(-c4c(N)c5c(F)cccc5[nH]c4=O)[nH]c3c2)CC1 | 18700 nM (active) | 
5 | CC(=O)SC[C@@H](C)C(=O)N1CCC[C@H]1C(=O)N[C@@H](Cc1ccccc1)C(=O)O | inactive | 
6 | CNC(=O)c1cc(Oc2ccc(NC(=O)Nc3cc(C(C)(C)C)nn3-c3ccc4ncccc4c3)c(F)c2)ccn1 | 10500 nM (active) | 
7 | CCCn1c(=O)c2[nH]c(-c3cnn(Cc4cccc(C(F)(F)F)c4)c3)nc2n(CC)c1=O | inactive | 
8 | CC(O)C1C(=O)N2C(C(=O)O)=C(SC3CNC(C(=O)N(C)C)C3)C(C)C12 (stereo not given) | inactive | 
9 | CN1c2cc(O)c(N=NC(N)=O)cc2CC1S(=O)(=O)O (stereo not given) | inactive | 
10 | Cc1c(C)n(Cc2ccc(-c3ccccc3C(=O)O)cc2)c2ccc(C(=O)N[C@@H](C)c3ccc([N+](=O)[O-])cc3)cc12 | 1660 nM (active) | 
11 | O=C(C=Cc1c(C(=O)O)[nH]c2cc(Cl)cc(Cl)c12)Nc1ccccc1 | inactive | 
12 | NC1(Cc2ccc(Cl)cc2)CCN(c2ncnc3[nH]ccc23)CC1 | 11800 nM (active) | 
13 | CCCCOc1c(C(=O)c2c(F)cc(C)cc2F)cnc2n[nH]cc12 | 18700 nM (active) | 
14 | Cc1c(CN2CCN(S(C)(=O)=O)CC2)sc2c(N3CCOCC3)nc(-c3cnc(N)nc3)nc12 | 132 nM (active) | 
15 | COc1cc(C(=O)NS(=O)(=O)c2ccccc2C)ccc1Cc1cn(C)c2ccc(NC(=O)OC3CCCC3)cc12 | 37200 nM (active) | 
16 | C#Cc1cccc(Nc2ncnc3cc(OC)c(OCCCCCCC(=O)NO)cc23)c1 | 187 nM (active) | 
17 | CC1COC2(CCN(c3nc(=O)c4cc(C(F)(F)F)cc([N+](=O)[O-])c4s3)CC2)O1 (stereo not given) | inactive | 
18 | CNC(=O)c1c(F)cccc1Nc1nc(Nc2cc3c(cc2OC)CCN3C(=O)CN(C)C)nc2[nH]ccc12 | 662 nM (active) | 
19 | Cc1nc2ccc(CN(C)c3ccc(C(=O)N[C@@H](CCC(=O)O)C(=O)O)s3)cc2c(=O)[nH]1 | inactive | 
20 | CC(NCc1ccc2c(c1)nc(NC(=O)c1ccc(-c3cn[nH]c3)s1)n2CC(C)(C)O)C(C)(C)C (stereo not given) | 1050 nM (active) | 

Row | Structure (SMILES) | Potency | activity change, negative = cytotoxic
21 | CC(C)(C)c1cnc(CSc2cnc(NC(=O)C3CCNCC3)s2)o1 | 264 nM (active) | 
22 | Nc1cc(C(F)(F)F)c(-c2cc(N3CCOCC3)nc(N3CCOCC3)n2)cn1 | 743 nM (active) | 
23 | Cc1cc(Nc2ncnc3ccc(-c4ccc(CNCCS(C)(=O)=O)o4)cc23)ccc1Oc1ccn2ncnc2c1 | 16600 nM (active) | 
24 | COC(=O)Nc1nc2ccc(C(=O)c3ccc(F)cc3)cc2[nH]1 | 743 nM (active) | 
25 | CCc1cc2c(cc1N1CCC(N3CCOCC3)CC1)C(C)(C)c1[nH]c3cc(C#N)ccc3c1C2=O | inactive | 
26 | O=C(O)c1ccc2c(c1)nc(Nc1cccc(Cl)c1)c1ccncc12 | 9350 nM (active) | 
27 | CCOc1ccccc1OCCNC(C)Cc1ccc(OC)c(S(N)(=O)=O)c1 (stereo not given) | inactive | 
28 | Cc1ccc(CN2CCNCC2)cc1NC(=O)CNc1ccc(F)c(F)c1 | inactive | 
29 | COc1cc(=C2C=c3ccccc3=N2)[nH]c1=Cc1[nH]c(C)cc1C | 2960 nM (active) | 
30 | O=C(c1ccc(Nc2nccc(-c3cc4ccccc4s3)n2)cc1)N1CCC(N2CCCC2)CC1 | 10500 nM (active) | 
31 | C[C@H]1C[C@@H]2[C@@H]([C@@H](O)C[C@@]3(C)[C@H]2CC[C@]3(O)C(=O)CO)[C@@]2(C)C=CC(=O)C=C12 | inactive | 
32 | Nc1ccccc1NC(=O)c1ccc(CNC(=O)OCc2cccnc2)cc1 | 5260 nM (active) | 
33 | CN1CC[C@@H](c2c(O)cc(O)c3c(=O)cc(-c4ccccc4Cl)oc23)[C@@H](O)C1 | 235 nM (active) | 
34 | Nc1ccc(S(=O)(=O)Nc2ncccn2)cc1 | inactive | 
35 | Cc1cnc(-c2cnc(NCCNc3ccc(C#N)cn3)nc2-c2ccc(Cl)cc2Cl)[nH]1 | 20900 nM (active) | 
36 | CCCCc1nc2cc(C=CC(=O)NO)ccc2n1CCN(CC)CC | 2090 nM (active) | 
37 | Fc1cc(-c2cccc3ncc(-c4cnn(C5CCNCC5)c4)nc23)cc(F)c1CN1CCOCC1 | 18700 nM (active) | 
38 | COc1ccc(CC2c3cc(OC)c(OC)cc3CC[N+]2(C)CCC(=O)OCCCCCOC(=O)CC[N+]2(C)CCc3cc(OC)c(OC)cc3C2Cc2ccc(OC)c(OC)c2)cc1OC (stereo not given) |  | 4.63% [at 9.22 µM] (inactive)
39 | CC[C@H]1CN2CCc3cc(OC)c(OC)cc3[C@H]2C[C@@H]1C[C@@H]1NCCc2cc(OC)c(OC)cc21 | 469 nM (active) | 
40 | Cc1nc2cnc3ccc(C#Cc4cccnc4)cc3c2n1-c1ccc(C(C)(C)C#N)cc1 | 83.3 nM (active) | 
